Active and inactive are the calls of the source.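 Rule for the calls: active = at least 15% MAC1-positive differentiation at the top dose and half-maximal dose below 10 µM; inactive = the rest.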

This assay is described as follows: MAC1 induction in normal CD34+ cells, SAR follow-up, cell-based, MAC1 flow cytometry, set 1 (AID 743198). Conditions: human CD34+ cells, 4 days; at 10 µM (top of the series). Background: Flow cytometry measures light scatter and fluorescence of single cells or particles in a stream.
As to `O=C(CCNC(=O)c1ccc(Cl)c(Cl)c1)N[C@@H]1CCCc2ccccc21`, the MAC1+ differentiation, normalised worked out at 96.1%.
Next, `O=C(CCNC(=O)c1ccc(Cl)cc1)NC1CCCc2ccccc21` (stereo not given): 86.2%; `O=C(CCNC(=O)c1ccc2c(c1)OC(F)(F)O2)N[C@@H]1CCCc2ccccc21`: 90%.
Next, `O=C(CCNC(=O)c1ccc(C(F)(F)F)cc1)N[C@@H]1CCCc2ccccc21`: 96%; `O=C(CCNC(=O)c1ccc(Cl)cc1)N[C@H]1CCCc2ccccc21`: 4.01% (inactive); `O=C(CCNC(=O)c1ccc(Cl)cc1)N[C@@H]1CCCc2ccccc21`: 95.7%.
To `O=C(CCCNC(=O)c1ccc(OC(F)(F)F)cc1)N[C@@H]1CCCc2ccccc21` belongs 2.93% (inactive); to `O=C(CCNC(=O)c1ccc(OC(F)(F)F)cc1)N[C@@H]1CCCc2ccccc21`, 96.3%.
In the case of `O=C(O)c1cccnc1Nc1ccc(Cl)cc1`, the MAC1+ differentiation, normalised turned out to be 85%.
`O=C(CNC(=O)c1ccc(OC(F)(F)F)cc1)N[C@@H]1CCCc2ccccc21`: the “MAC1+ differentiation, normalised” value was 2.98% (inactive).

The record behind these values is PubChem BioAssay AID743198 (NMMLSC, 2013).
